Experimental data taken from the supplement of paper PMC11732987, “Enantioselective OTUD7B fragment discovery through chemoproteomics screening and high-throughput optimisation” (Communications Chemistry, 2025).

What was measured:
Test in all cases: log2 ratio of Biotin-Ahx-Ub-VS probe labelling (fragment/DMSO); higher = less target engagement (more negative = stronger competition), active = hit call of the paper (q ≤ 0.05, log2 ratio ≤ -1)
Conditions in all cases: compound concentration: 200 uM; treatment time: 3 h
USP42 = target: T1, USP42 (UniProt Q9H9J4)
T1 sequence (whole entry): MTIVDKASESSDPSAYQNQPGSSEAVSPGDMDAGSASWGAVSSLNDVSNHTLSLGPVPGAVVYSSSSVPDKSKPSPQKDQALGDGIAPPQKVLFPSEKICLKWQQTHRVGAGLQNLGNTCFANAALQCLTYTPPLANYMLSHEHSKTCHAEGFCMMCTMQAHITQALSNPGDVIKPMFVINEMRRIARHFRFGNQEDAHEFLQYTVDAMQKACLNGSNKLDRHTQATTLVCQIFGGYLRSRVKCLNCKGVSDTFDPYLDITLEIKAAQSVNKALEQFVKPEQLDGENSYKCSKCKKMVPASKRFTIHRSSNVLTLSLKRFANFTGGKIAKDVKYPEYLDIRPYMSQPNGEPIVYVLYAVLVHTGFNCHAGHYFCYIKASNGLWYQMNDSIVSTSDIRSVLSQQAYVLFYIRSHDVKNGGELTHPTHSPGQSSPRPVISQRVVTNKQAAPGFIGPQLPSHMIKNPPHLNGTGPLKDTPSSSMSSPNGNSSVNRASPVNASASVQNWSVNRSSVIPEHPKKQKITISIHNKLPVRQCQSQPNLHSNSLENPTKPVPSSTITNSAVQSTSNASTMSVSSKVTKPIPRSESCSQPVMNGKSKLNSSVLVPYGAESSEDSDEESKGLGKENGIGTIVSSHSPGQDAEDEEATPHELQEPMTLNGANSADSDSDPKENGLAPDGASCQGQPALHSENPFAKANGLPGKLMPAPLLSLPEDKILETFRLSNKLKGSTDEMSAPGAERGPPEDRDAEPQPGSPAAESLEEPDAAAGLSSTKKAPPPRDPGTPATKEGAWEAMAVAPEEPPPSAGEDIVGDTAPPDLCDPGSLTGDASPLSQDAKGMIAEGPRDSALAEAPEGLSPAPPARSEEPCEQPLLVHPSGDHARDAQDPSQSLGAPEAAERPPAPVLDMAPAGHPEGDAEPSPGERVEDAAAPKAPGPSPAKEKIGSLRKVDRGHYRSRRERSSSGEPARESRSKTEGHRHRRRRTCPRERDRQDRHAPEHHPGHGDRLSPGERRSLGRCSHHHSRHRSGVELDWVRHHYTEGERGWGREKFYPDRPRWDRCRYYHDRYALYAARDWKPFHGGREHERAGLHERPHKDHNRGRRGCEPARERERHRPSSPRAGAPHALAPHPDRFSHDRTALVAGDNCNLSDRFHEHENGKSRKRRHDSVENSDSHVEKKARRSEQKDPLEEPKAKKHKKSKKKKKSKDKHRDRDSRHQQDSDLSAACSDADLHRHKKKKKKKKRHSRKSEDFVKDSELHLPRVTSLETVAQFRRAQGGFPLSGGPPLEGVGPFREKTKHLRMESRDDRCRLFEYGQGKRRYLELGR
Method in brief: (§1)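 Average log2 ratios of fragment over vehicle were obtained by unpaired t-test from global-median-normalised Spectronaut label-free quantities. Proteins with ≥2 unique peptides were included. HEK293T lysate (495 µg per sample) was treated in triplicate with fragment at 200 µM or vehicle for 3 h, then with Biotin-Ahx-Ub-VS at 0.5 µM final for 1 h, and labelled DUBs were NeutrAvidin-enriched and run by diaPASEF LC-MS/MS.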

USP46 = USP46 (UniProt P62068)
Method in brief: as §1

USP47 = target: T2, USP47 (UniProt Q96K76)
T2 sequence (whole entry): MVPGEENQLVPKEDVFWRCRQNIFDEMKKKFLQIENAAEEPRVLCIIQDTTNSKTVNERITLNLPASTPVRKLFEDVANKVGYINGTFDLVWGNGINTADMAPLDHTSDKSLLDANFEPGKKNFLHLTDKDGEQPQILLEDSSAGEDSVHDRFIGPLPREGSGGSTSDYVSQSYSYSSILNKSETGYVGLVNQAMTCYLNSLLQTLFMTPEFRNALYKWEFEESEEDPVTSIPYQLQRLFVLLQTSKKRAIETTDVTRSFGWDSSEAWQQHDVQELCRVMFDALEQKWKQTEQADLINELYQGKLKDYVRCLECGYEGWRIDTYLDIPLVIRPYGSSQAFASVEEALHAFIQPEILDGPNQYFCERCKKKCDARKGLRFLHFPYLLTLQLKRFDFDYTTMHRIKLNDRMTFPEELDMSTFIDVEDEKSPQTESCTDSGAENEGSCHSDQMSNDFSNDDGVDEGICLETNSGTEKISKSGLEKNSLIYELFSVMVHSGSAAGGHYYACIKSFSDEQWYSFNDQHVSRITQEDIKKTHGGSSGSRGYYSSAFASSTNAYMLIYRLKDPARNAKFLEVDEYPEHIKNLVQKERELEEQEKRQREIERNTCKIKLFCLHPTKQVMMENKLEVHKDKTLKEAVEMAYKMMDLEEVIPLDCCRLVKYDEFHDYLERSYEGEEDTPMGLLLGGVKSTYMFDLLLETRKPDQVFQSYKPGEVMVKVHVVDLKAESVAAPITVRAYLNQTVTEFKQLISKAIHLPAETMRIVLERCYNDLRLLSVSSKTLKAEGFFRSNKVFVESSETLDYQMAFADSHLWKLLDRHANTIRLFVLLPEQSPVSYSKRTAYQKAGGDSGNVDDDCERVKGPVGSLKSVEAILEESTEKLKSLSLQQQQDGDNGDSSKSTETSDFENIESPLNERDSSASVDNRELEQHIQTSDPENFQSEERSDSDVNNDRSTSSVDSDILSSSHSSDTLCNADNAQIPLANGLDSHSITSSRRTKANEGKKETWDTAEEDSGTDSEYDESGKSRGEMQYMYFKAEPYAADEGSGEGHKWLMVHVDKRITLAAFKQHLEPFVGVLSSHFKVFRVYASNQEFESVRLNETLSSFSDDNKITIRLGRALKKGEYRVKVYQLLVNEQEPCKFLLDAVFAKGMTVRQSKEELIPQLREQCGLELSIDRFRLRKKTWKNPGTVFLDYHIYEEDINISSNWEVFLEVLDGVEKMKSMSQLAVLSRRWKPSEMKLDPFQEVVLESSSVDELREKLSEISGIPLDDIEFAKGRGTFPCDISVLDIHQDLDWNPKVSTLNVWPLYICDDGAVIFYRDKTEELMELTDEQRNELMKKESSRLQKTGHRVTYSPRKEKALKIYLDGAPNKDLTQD
Method in brief: as §1

USP48 = target: T3, USP48 (UniProt Q86UV5)
T3 sequence (whole entry): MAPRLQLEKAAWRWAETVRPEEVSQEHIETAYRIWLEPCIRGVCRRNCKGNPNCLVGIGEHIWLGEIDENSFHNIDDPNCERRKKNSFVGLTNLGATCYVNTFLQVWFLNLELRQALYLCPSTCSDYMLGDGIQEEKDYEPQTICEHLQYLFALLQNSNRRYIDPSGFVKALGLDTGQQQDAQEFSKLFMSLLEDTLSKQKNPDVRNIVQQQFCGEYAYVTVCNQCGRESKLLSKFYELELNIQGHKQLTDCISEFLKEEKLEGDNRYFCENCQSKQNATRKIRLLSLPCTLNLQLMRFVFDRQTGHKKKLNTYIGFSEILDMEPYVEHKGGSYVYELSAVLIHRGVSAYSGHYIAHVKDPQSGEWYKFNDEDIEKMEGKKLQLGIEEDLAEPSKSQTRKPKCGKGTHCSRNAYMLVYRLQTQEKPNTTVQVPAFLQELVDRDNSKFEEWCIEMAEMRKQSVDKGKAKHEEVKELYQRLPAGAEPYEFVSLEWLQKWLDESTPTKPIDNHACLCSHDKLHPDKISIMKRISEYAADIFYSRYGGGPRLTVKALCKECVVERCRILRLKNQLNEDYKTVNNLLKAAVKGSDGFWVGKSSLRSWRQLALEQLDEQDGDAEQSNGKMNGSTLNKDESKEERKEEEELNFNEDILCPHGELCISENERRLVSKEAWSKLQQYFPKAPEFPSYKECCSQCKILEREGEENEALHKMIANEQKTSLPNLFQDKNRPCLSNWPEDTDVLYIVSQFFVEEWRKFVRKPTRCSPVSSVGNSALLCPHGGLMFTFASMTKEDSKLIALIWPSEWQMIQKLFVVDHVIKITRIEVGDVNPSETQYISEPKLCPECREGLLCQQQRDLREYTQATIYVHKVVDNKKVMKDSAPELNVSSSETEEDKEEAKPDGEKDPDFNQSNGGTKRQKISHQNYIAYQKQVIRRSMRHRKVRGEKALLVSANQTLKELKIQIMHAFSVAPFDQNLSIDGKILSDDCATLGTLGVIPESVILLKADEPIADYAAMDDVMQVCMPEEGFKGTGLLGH
Method in brief: as §1

USP5 = target: T4, USP5 (UniProt P45974)
T4 sequence (whole entry): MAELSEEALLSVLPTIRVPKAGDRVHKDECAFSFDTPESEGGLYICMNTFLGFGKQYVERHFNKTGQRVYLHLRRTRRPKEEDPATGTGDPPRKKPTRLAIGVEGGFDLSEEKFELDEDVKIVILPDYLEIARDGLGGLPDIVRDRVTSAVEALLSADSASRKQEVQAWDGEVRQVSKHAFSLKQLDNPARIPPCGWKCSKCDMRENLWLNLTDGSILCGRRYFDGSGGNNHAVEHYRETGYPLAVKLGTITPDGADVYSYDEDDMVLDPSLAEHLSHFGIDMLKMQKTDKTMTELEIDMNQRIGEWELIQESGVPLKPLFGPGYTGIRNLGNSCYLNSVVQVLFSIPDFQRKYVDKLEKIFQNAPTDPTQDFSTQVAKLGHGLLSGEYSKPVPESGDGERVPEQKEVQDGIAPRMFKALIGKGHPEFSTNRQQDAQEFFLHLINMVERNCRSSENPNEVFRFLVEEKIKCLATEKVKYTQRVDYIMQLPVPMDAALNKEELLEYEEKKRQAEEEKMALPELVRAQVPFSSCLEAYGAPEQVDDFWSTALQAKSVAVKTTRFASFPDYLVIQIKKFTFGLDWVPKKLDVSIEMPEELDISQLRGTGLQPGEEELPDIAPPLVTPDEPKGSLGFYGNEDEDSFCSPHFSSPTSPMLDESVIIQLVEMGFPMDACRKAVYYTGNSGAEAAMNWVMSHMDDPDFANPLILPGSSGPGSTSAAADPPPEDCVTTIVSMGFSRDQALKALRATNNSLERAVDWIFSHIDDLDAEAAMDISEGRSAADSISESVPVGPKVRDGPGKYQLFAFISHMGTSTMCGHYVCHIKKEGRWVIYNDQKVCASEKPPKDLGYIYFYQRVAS
Method in brief: as §1

USP54 = USP54 (UniProt Q70EL1)
Method in brief: as §1

USP7 = USP7 (UniProt Q93009)
Method in brief: as §1

USP8 = target: T5, USP8 (UniProt P40818)
T5 sequence (whole entry): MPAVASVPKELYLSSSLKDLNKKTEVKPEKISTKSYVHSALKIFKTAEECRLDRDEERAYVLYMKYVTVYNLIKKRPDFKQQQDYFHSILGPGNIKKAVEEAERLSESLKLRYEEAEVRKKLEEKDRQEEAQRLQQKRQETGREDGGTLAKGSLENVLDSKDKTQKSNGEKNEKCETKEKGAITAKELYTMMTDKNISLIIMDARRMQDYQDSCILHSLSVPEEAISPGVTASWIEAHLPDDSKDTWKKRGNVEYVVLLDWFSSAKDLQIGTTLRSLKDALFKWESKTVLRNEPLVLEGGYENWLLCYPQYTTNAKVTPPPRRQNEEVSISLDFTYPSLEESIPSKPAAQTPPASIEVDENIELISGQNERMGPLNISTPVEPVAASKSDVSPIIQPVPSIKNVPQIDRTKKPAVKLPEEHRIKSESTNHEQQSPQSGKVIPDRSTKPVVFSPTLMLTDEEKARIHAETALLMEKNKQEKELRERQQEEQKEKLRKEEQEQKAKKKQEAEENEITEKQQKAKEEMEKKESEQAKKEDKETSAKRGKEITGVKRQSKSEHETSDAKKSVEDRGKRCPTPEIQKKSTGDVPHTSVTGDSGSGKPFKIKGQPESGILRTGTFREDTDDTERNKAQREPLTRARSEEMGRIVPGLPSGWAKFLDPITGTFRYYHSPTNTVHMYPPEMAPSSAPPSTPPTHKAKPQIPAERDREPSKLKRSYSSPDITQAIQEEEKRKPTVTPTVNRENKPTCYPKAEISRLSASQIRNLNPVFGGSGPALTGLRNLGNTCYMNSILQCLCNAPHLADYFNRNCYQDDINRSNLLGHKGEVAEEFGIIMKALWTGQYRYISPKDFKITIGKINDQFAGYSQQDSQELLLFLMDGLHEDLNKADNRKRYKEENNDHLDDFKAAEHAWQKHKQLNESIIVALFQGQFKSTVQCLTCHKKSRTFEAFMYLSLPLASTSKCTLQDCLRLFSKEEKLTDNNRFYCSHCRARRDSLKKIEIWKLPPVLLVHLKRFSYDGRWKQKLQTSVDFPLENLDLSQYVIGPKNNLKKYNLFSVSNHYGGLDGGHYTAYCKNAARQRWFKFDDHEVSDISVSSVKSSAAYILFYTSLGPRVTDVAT
Method in brief: as §1

USP9X = USP9X (UniProt Q93008)
Method in brief: as §1

UniProt O00487 = target: UniProt O00487
Method in brief: as §1

Measured: log2 ratio of Biotin-Ahx-Ub-VS probe labelling

Sequence of USP46 (P62068 whole entry): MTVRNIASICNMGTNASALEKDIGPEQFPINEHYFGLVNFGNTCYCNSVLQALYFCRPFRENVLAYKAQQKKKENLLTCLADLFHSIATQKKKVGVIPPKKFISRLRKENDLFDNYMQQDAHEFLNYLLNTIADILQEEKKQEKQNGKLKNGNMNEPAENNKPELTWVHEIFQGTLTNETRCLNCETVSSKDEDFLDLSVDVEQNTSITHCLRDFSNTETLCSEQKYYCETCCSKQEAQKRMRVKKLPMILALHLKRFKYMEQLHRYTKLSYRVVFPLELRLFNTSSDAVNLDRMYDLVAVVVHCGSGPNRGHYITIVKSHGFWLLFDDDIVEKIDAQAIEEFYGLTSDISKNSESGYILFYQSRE
Sequence of USP7 (Q93009 whole entry, looked up): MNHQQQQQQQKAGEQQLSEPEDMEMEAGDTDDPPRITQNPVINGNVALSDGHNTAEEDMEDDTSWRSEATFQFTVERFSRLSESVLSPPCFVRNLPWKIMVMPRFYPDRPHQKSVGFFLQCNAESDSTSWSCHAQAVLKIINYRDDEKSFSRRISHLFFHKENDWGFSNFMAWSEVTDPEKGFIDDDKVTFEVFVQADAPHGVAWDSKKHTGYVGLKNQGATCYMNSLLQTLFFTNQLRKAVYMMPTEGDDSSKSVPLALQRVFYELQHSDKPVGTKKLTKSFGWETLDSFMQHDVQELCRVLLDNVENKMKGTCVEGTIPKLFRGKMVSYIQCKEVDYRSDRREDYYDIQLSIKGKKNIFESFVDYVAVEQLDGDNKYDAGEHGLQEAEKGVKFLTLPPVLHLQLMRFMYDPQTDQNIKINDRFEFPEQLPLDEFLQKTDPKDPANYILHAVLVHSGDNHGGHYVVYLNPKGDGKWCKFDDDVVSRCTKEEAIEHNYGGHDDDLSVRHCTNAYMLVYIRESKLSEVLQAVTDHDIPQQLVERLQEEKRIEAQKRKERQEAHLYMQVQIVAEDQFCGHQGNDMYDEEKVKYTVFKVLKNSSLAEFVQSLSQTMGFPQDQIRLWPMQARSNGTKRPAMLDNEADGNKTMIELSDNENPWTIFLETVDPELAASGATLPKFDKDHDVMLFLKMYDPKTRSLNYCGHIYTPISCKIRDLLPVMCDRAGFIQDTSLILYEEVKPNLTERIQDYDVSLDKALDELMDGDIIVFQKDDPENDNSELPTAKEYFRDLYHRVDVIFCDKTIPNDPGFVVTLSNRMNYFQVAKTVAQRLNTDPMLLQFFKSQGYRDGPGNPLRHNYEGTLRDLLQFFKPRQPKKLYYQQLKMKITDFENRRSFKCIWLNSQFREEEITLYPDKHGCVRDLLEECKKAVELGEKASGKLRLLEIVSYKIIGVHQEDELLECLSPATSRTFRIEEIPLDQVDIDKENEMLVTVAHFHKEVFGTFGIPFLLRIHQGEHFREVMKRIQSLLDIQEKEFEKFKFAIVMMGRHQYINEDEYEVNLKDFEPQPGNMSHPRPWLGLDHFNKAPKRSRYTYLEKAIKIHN
Sequence of UniProt O00487 (O00487 whole entry): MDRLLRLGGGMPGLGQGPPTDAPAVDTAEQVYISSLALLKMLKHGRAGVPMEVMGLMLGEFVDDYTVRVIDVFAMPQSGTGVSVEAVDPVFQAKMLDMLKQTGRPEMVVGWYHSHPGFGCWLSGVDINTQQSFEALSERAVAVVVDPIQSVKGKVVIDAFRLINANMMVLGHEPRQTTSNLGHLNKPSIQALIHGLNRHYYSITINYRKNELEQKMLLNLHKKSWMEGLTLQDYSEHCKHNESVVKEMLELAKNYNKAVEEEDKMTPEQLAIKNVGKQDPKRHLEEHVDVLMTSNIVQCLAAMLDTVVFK
Sequence of USP54 (Q70EL1 whole entry): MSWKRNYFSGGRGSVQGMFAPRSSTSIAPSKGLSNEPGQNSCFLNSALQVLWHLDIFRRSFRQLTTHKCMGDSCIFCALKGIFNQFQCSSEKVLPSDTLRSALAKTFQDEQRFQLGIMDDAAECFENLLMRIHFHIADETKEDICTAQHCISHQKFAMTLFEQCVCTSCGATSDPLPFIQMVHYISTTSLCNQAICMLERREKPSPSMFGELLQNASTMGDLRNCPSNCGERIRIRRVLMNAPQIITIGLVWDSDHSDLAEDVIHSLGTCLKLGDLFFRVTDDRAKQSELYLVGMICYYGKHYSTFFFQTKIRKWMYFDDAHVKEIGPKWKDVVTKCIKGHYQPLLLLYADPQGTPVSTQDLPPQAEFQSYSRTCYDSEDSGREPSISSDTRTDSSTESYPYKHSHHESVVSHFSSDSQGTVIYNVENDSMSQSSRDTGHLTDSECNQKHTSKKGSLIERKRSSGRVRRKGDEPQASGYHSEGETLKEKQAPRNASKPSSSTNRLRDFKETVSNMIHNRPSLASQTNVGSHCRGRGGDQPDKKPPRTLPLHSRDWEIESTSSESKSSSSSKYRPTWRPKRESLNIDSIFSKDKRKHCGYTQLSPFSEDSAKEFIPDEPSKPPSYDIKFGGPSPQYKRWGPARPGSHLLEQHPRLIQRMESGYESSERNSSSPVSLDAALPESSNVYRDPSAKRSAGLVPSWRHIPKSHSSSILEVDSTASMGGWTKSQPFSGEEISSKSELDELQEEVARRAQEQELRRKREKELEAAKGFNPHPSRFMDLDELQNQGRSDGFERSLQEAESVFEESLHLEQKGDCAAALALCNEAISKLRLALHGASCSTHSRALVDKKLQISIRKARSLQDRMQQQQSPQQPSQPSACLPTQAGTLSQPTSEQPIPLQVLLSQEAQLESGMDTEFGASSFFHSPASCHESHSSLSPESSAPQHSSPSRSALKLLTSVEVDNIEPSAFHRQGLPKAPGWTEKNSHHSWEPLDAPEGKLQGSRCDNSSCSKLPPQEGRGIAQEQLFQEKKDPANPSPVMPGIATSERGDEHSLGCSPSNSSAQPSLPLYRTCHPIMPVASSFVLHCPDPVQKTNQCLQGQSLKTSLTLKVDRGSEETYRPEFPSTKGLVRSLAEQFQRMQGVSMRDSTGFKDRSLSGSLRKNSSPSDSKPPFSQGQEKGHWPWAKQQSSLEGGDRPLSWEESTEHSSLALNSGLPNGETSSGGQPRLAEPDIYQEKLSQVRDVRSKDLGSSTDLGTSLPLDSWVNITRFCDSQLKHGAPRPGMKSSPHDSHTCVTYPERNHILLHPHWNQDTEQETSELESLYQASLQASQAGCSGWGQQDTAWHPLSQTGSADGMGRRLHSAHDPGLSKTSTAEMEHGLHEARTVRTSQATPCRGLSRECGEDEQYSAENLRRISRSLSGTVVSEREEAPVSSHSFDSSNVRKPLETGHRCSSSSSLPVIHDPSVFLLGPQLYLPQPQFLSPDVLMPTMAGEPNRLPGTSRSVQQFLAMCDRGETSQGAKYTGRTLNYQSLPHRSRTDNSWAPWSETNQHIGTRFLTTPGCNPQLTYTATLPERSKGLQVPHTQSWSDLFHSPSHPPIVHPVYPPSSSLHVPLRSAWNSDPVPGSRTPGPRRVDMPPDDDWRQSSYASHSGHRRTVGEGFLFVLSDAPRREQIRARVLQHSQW

O=C(CCl)N1CCC(c2noc3cc(F)ccc23)CC1
active: USP7 -1.81
inactive: USP42 0.542 | USP46 -0.343 | USP47 -0.18 | USP48 -0.806 | USP5 0.182 | USP54 0.351 | USP8 -0.0714 | USP9X -0.201 | UniProt O00487 -0.0622
